The whole screen tested about 5,500 compounds, of which about 2,000 (36%) were called active. Not shown: some 18% with an inconclusive outcome. Rule as the data show it: active = normalized growth mostly below about 0.91 (no sharp cut-off); inconclusive = no clear call, values can overlap the other calls; inactive = mostly above about 0.92. The list shows a part of the results.
Experiment: chemical genetic growth profiling, strain panel (AID 1159580);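 also: tested at 20 µM; growth read once vehicle control cultures reached saturation at 30 °C; 1 = growth at the plate median or of vehicle wells; lower values mean less growth of the strain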
Conditions: S. cerevisiae deletion strains, growth OD

Measured: normalized growth

C#CCN(C)C(C)Cc1ccccc1 (stereo not drawn)
inactive: locus YHR030C, strain SLT2, active compounds read low 1.01 | locus YHR079C, strain IRE1, active compounds read low 1.03 | locus YJL095W, strain BCK1, active compounds read low 1.02 | locus YJR066W, strain TOR1, active compounds read low 0.95 | locus YLR113W, strain HOG1, active compounds read low 0.994 | locus YNL183C, strain NPR1, active compounds read low 0.959 | locus YOR231W, strain MKK1, active compounds read low 1.02 | locus YPL256C, strain CLN2, active compounds read low 0.989

Source: PubChem BioAssay AID1159580 (chemical genetic matrix, 2015)
